This is one part of a sample in which hits are shown more often than they occur.
NSD2 block – inhibitors of human NSD2, primary screen, biochemical, plate reader, single point; NSD2-SET H3K36me1 DELFIA fluorescence; inhibition, % at 12.5 µM; 44,000 tested, 0.07% active; AID 624260, 2012; in the data active = inhibition above about 54%, passing the limit was not always enough;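 note: inhibitors reduce the monomethyl H3K36 fluorescence signal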
Target sequence (O96028 whole entry, looked up): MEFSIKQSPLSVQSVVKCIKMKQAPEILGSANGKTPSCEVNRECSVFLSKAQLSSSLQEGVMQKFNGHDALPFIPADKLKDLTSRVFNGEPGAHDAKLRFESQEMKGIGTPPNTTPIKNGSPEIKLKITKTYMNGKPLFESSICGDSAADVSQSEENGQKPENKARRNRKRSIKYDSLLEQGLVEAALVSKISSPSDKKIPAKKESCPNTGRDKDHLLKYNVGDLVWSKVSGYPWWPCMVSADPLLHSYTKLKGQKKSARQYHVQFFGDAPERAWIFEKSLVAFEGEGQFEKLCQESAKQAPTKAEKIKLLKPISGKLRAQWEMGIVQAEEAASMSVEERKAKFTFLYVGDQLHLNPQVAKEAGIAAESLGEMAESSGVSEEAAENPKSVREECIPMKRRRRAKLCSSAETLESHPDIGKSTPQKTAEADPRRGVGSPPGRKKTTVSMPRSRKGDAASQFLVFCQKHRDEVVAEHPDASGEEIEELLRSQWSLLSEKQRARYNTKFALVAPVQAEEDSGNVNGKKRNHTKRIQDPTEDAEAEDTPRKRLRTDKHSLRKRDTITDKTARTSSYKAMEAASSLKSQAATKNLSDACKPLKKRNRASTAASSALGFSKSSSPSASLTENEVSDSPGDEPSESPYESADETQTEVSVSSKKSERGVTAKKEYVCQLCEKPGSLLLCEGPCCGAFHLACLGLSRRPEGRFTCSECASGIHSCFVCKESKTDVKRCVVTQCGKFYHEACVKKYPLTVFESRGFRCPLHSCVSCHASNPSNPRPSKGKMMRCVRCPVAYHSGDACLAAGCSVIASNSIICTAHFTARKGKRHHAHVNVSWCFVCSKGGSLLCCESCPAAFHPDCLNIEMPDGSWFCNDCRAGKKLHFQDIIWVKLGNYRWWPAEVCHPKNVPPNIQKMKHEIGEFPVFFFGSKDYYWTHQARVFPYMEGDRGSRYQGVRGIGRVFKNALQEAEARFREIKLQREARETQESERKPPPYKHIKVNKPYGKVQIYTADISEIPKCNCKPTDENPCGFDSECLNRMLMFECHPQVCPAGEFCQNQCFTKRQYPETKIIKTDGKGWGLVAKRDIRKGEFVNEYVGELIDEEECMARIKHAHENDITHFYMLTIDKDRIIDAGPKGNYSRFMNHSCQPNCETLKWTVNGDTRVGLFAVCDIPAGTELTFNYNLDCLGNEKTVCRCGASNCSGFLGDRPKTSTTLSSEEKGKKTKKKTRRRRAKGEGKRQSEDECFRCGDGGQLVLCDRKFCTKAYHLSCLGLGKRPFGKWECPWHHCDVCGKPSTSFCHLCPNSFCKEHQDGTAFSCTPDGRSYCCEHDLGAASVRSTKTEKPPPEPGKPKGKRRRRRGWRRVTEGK
Numbers without * were called inactive.

CC(C)CC#Cc1cnc2c(c1)C(=O)N([C@H](C)CO)C[C@@H](C)[C@@H](CN(C)C(=O)c1cccc(F)c1)O2 was read as NSD2 block -2.5.
C[C@@H]1CN([C@@H](C)CO)C(=O)c2cc(NC(=O)Cn3cnnn3)ccc2O[C@H]1CN(C)C(=O)NC1CCCCC1 was read as NSD2 block -1.4.
For Cc1ccc(S(=O)(=O)Nc2ccc3c(c2)C(=O)N([C@H](C)CO)C[C@@H](C)[C@H](CN(C)S(=O)(=O)c2ccc(C)cc2)O3)cc1 the results were NSD2 block -1.7.
C[C@@H]1CN([C@H](C)CO)C(=O)c2cc(-c3ccncc3)cnc2O[C@H]1CN(C)Cc1cccnc1 was read as NSD2 block 3.9.
CC(C)=CCc1cc(O[C@@H]2O[C@H](CO)[C@@H](O)[C@H](O)[C@H]2O)cc(CC=C(C)C)c1C(O)C(=O)O (some centres not stated) was read as NSD2 block 60.6*.
`CC(=O)CCC1C2C(O)C(C(C)C)C(OC(=O)/C=C/c3ccccc3)CC12C` (configuration not stated) gave NSD2 block -11.4.
Screening C[C@@H]1CN([C@@H](C)CO)C(=O)c2cc(C#CCN(C)C)cnc2O[C@H]1CN(C)Cc1ccccn1 returned NSD2 block 2.0.
`CC(C)=CCc1c(O[C@@H]2O[C@H](CO)[C@@H](O)[C@H](O)[C@H]2O)cc(O)c2c1O[C@H](c1ccc(O)cc1)CC2=O` gave NSD2 block 70.5*.
For O=C(C[C@@H]1CC[C@H](NC(=O)c2cnccn2)[C@H](CO)O1)NCc1ccccc1F the results were NSD2 block 11.2.
For CC(C)CC#Cc1ccc2c(c1)O[C@@H](CN(C)C(=O)CN(C)C)[C@H](C)CN([C@H](C)CO)S2(=O)=O the results were NSD2 block 0.6.
Screening C[C@@H]1CCCCO[C@H](CN(C)C(=O)C2CCCCC2)[C@@H](C)CN([C@H](C)CO)C(=O)c2cc(NC(=O)Nc3ccc(F)cc3)ccc2O1 returned NSD2 block 3.8.
`CC(C)C#Cc1ccc2c(c1)O[C@H](CN(C)C(=O)c1ccccn1)[C@H](C)CN([C@H](C)CO)S2(=O)=O` gave NSD2 block -9.2.
Screening COc1ccc(NC(=O)N(C)C[C@H]2Oc3ccc(NC(=O)CCCN(C)C)cc3C(=O)N([C@H](C)CO)C[C@H]2C)cc1 returned NSD2 block -0.4.
C[C@H](CO)N1C[C@H](C)[C@H](CN(C)C(=O)Nc2ccccc2)Oc2ccc(NC(=O)Nc3ccccc3)cc2CC1=O was read as NSD2 block 3.4.
Screening C[C@H](CO)N1C[C@H](C)[C@H](CN(C)S(=O)(=O)c2cn(C)cn2)Oc2ccc(NC(=O)c3ccncc3)cc2CC1=O returned NSD2 block -0.2.
`COc1c(OC2OC(CO)C(O)C(O)C2O)cc(O)c2c1OC(c1ccccc1)CC2=O` (configuration not stated) gave NSD2 block 36.0.
Screening CC1=CC(=O)OC1(O)CCC(C)CC(=O)O (configuration not stated) returned NSD2 block 74.8*.
`C[C@@H]1CN([C@H](C)CO)C(=O)c2cc(NC(=O)Nc3ccc4c(c3)OCO4)ccc2O[C@@H](C)CCCCO[C@@H]1CN(C)S(=O)(=O)c1cn(C)cn1` gave NSD2 block -0.6.
C[C@H]1CN([C@@H](C)CO)C(=O)c2cc(C#CCc3ccccc3)cnc2O[C@@H]1CN(C)Cc1ccc(C(=O)O)cc1 was read as NSD2 block -2.8.
For COc1ccc2ccc(=O)oc2c1CC(O)C(C)(C)OC (configuration not stated) the results were NSD2 block -0.8.
C[C@H]1CN([C@@H](C)CO)C(=O)c2cccc(NC(=O)C3CCOCC3)c2O[C@H]1CN(C)CC1CC1 was read as NSD2 block 1.0.
For C[C@@H]1O[C@@H](O[C@@H]2[C@@H](O)[C@H](OC(=O)[C@]34CCC(C)(C)CC3C3=CCC5[C@@]6(C)CC[C@H](OC7OC(CO)C(OC8OCC(O)C(O)C8O)C(O)C7O)C(C)(C)C6CC[C@@]5(C)[C@]3(C)CC4O)O[C@H]2CO)[C@H](O)[C@H](O)[C@H]1O[C@H]1OC[C@](O)(CO)[C@H]1O (some centres not stated) the results were NSD2 block -2.6.
COc1ccc(S(=O)(=O)Nc2ccc3c(c2)CC(=O)N([C@@H](C)CO)C[C@@H](C)[C@@H](CN(C)S(=O)(=O)c2ccc(OC)cc2)O3)cc1 was read as NSD2 block -5.8.
CC(C)(C)OC(=O)NC1(/C=N/NC(=O)CCCCCCC(=O)NO)CCCC1 was read as NSD2 block 0.8.
`COc1ccc(NC(=O)N(C)C[C@@H]2OCCCC[C@@H](C)Oc3ccc(NS(=O)(=O)c4ccc(OC)cc4)cc3C(=O)N([C@@H](C)CO)C[C@H]2C)cc1` gave NSD2 block -2.2.
Screening Cc1noc(C)c1S(=O)(=O)Nc1ccc2c(c1)C(=O)N([C@@H](C)CO)C[C@@H](C)[C@@H](CN(C)C(=O)c1ccncc1)OCCCC[C@@H](C)O2 returned NSD2 block 0.6.
O=C(NO)c1ccc(C(=O)N/N=C/c2c[nH]c3ccccc23)cc1 was read as NSD2 block 4.8.
COc1cc(/C=C/C(=O)O[C@@H]2C[C@@](O)(C(=O)O)C[C@@H](O)[C@@H]2O)ccc1O was read as NSD2 block 12.4.
For C[C@@H]1CN([C@H](C)CO)C(=O)c2cc(NS(C)(=O)=O)ccc2O[C@H]1CN(C)C(=O)Nc1ccc2c(c1)OCO2 the results were NSD2 block 7.4.
Screening Cc1noc(C)c1NC(=O)Nc1ccc2c(c1)C(=O)N([C@@H](C)CO)C[C@@H](C)[C@H](CN(C)S(=O)(=O)c1cccs1)O2 returned NSD2 block 1.5.
Screening Cc1ccc(S(=O)(=O)N(C)C[C@@H]2Oc3ccc(NC(=O)Nc4ccc(F)cc4)cc3CC(=O)N([C@@H](C)CO)C[C@@H]2C)cc1 returned NSD2 block -2.3.
Screening CN(C)C(=O)C[C@H]1C[C@@H]2c3cc(NC(=O)Nc4ccccc4)ccc3O[C@@H]2[C@@H](CO)O1 returned NSD2 block -2.2.
CC/C(=C(/c1ccccc1)c1ccc(OCCN(C)C)cc1)c1ccccc1 was read as NSD2 block 57.9*.
For Cc1ccc(S(=O)(=O)Nc2ccc3c(c2)CC(=O)N([C@H](C)CO)C[C@@H](C)[C@@H](CN(C)C(=O)Nc2c(C)noc2C)O3)cc1 the results were NSD2 block 1.4.
Screening CCCN(C)C[C@H]1OCCCC[C@@H](C)Oc2ccc(NS(=O)(=O)c3c(C)noc3C)cc2C(=O)N([C@@H](C)CO)C[C@H]1C returned NSD2 block -11.7.
Screening COc1ccccc1-c1ccc2c(c1)O[C@@H](CN(C)C(=O)c1ccccc1)[C@@H](C)CN([C@H](C)CO)S2(=O)=O returned NSD2 block 5.4.
CC1(C)CC[C@]2(C(=O)O[C@@H]3O[C@H](CO)[C@@H](O)[C@H](O)[C@H]3O)CC[C@]3(C)C(=CCC4[C@@]5(C)C[C@@H](O)[C@H](O)[C@@](C)(CO)C5[C@H](O)C[C@]43C)C2[C@@H]1O (some centres not stated) was read as NSD2 block 62.4*.
For C[C@H]1CN([C@@H](C)CO)C(=O)c2cc(NC(=O)Nc3ccc(C(F)(F)F)cc3)ccc2O[C@@H]1CN(C)Cc1ccccc1 the results were NSD2 block -2.1.
CCCNC(=O)N(C)C[C@@H]1Oc2ncc(-c3ccccc3F)cc2C(=O)N([C@@H](C)CO)C[C@@H]1C was read as NSD2 block 3.8.
`CCCN(C)C[C@@H]1OCCCC[C@H](C)Oc2ccc(NC(=O)NC3CCCCC3)cc2C(=O)N([C@@H](C)CO)C[C@@H]1C` gave NSD2 block 2.9.
CCCNC(=O)N(C)C[C@@H]1Oc2cc(-c3ccc(C)cc3)ccc2S(=O)(=O)N([C@H](C)CO)C[C@@H]1C was read as NSD2 block 8.0.
Screening CC1(C)CC[C@]2(C(=O)O[C@@H]3O[C@H](CO)[C@@H](O)[C@H](O)[C@H]3O)CC[C@]3(C)C(=CCC4[C@@]5(C)C[C@@H](O)[C@H](O)C(C)(C)C5CC[C@]43C)C2[C@@H]1O (some centres not stated) returned NSD2 block 25.7.

Screening data (PubChem)
